Screening data: PubChem, National Center for Advancing Translational Sciences (NCATS)
An excerpt weighted towards active compounds, which were near 8.1% of everything screened.
SW480 rerep – DNA re-replication induction in SW480 cells | SW480 DNA re-replication, Hoechst DNA content imaging, 48 h | Potency, µM (top dose mostly 46.1 µM), for inactives: at the top dose re-replication activation, actives largely listed as activators | 340,000 tested, 1.8% active | AID 624297; also: % of control where 0% means no effect; nearly all actives have a fitted effect of over 55% in size
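Compounds, transferred as 23 nL by pin tool, were incubated with cells for 48 hr; DNA content per nucleus was then quantified by Hoechst staining and fluorescence plate imaging.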
MCF10A rereplic – inducers of DNA re-replication in MCF 10A breast cells. Potency, µM (top dose mostly 46.1 µM), for inactives: at the highest dose activity, positive = re-replication, usual class: activators. 350,000 tested, 2.9% active. MCF 10A DNA re-replication, Hoechst nuclear intensity, 48 h; also: % of control where 0% means no effect; nearly all actives have a fitted effect of over 50% in size
KB-V1 MDR tox – KB-V1 MDR subline cytotoxicity; KB-V1 MDR cells viability, CellTiter-Glo, 72 h; Potency, µM (highest dose often 46.1 µM), actives largely listed as cytotoxic; 400,000 tested, 3.4% active; also: % is scaled to controls: 0 for no effect and ±100 for the full control effect; nearly all actives have a fitted effect of over 60% in size
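Potencies derive from concentration-effect curves fitted to normalized luminescence (CellTiter-Glo) of KB-V1 cells treated for 72 h at 37 degrees C in phenol-red-free DMEM containing 10% FBS.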
KB-3-1 cytotox – KB-3-1 parental cell cytotoxicity | KB-3-1 viability, CellTiter-Glo ATP luminescence, 72 h | Potency, µM (highest dose often 46.1 µM), most hits filed as cytotoxic | 400,000 tested, 1.4% active; also: % is scaled to controls: 0 for no effect and ±100 for the full control effect; nearly all actives have a fitted effect of over 60% in size
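Parental KB-3-1 viability, qHTS format: 72 h compound exposure, 37 °C; CellTiter-Glo; media-only wells and DMSO plates as controls; concentration-effect fits on corrected data.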
ELG1 DNA repair – blocks ELG1-dependent DNA repair in HEK293T cells | HEK293T ELG1-luciferase reporter, luminescence, 16 h; DNA damage induced by 5-fluorouridine | Potency, µM (highest dose often 46.1 µM), inactives show top-dose activity change, negative = inhibition, hits mostly inhibitors | 330,000 tested, 2.3% active | AID 504467; also: % is scaled to controls: 0 for no effect and ±100 for the full control effect; nearly all actives have a fitted effect of over 55% in size
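HEK293T cells expressing luciferase-tagged ELG1 (2,000/well) received 5-Fluorouridine plus compound or DMSO for 16 hr at 37 °C. Luciferase was read by ONE-Glo luminescence after 30 min at room temperature.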
An asterisk follows results filed as active; i = inactive; u = inconclusive; x = no result given. Calls follow the shape of the dose curve; as a rule, active = well fitted curve in the direction sought with a large enough effect; inconclusive = small, poorly fitted or top-dose-only effect, or another doubt; inactive = no such curve, though single readings can be large; an effect the other way counts as inactive or inconclusive. Potency is read from the fitted curve at half-maximal effect.

SMILES | SW480 rerep | MCF10A rereplic | KB-V1 MDR tox | KB-3-1 cytotox | ELG1 DNA repair
COc1ccc(N2CCN(C(=O)c3cccc(N4C(=O)C5CC=CC(C)C5C4=O)c3)CC2)cc1 (stereo not given) | -1% | 22% | 18µM* | i | -13%
COc1cc(C(=O)Nc2ccc(-c3nc4ccccc4o3)c(O)c2)cc(OC)c1OC | x | x | i | i | x
O=C(O)C1CCCN1c1nc(-c2ccc(Cl)c(Cl)c2)cc(C(F)(F)F)n1 (stereo not given) | -5% | u | u | u | 4%
O=C(O)c1ccccc1N=Cc1c(O)n(-c2nccs2)c(=O)c2ccccc12 | 0% | -1% | i | i | u
CC(C)c1ccc(NC(=O)C2CCCN(S(=O)(=O)c3ccc4[nH]c(=O)oc4c3)C2)cc1 (stereo not given) | x | x | i | i | x
O=C(Nc1ccccc1O)c1c(O)c2c([nH]c1=O)CCCC2 | 16µM* | 21µM* | i | i | u
COc1ccc(N2CCN(C(=O)Cc3ccc(C)cc3)CC2)cc1 | 0% | -1% | i | i | -7%
C=CC[n+]1c(-c2ccc(Cl)cc2Cl)csc1Nc1ccc(NC(C)=O)cc1 | 23µM* | u | i | u | 6%
CNc1nc(Cl)nc2ncn(C)c12 | 0% | 1% | i | i | x
Cc1nnc(N2CCCC(C(=O)NCc3ccccc3)C2)c2nn(-c3ccccc3)c(C)c12 (stereo not given) | x | x | i | i | x
Cc1ccc(NC(=O)CN(C)C(=O)c2cccc(S(=O)(=O)NCc3ccco3)c2)cc1 | -5% | 6% | u | i | 6%
N#Cc1c(-c2ccc(Cl)cc2)cc(-c2cccs2)nc1SCC(=O)O | 5% | 23µM* | i | i | -28%
O=C(O)c1cc2c(s1)-c1ccccc1CC2 | 1% | 3% | i | i | 1%
Cc1ccccc1C1(O)c2ccccc2-c2ccccc21 | x | x | i | i | x
CC1Cc2ccccc2N1c1ncnc2nc[nH]c12 (stereo not given) | -11% | 24% | i | 9.2µM* | -19%
OC(CCCN1CCCCC1)(c1ccccc1)c1ccc(C(F)(F)F)cc1 (stereo not given) | u | 21µM* | i | i | x
CCCCCCOC(=O)C(C#N)c1nc2ccccc2nc1N1CCN(CC)CC1 (stereo not given) | 17% | u | u | u | -26%
COc1cc(N(C)C)c(OC)cc1C=O | x | x | i | i | x
Cc1cc(OCC(=O)Nc2ccc(C(=O)OC3CCCCC3)cc2)ccc1Cl | x | x | i | i | x
CCn1c(SCC(=O)N/N=C/C(C)=C/c2ccco2)nnc1-c1ccccc1 | 5% | 25% | 15µM* | i | -7%
Cc1ccc(S(=O)(=O)N2CCN(C(=O)C3CCCCC3)CC2)cc1 | u | 2.9µM* | i | i | 1%
CCN(CC)c1cc(C)c2cc(NC(=O)c3ccc(F)cc3Cl)ccc2n1 | x | x | i | u | x
CCOc1ccccc1CNC(=O)C1CCN(c2nnc(C)c3c(C)n(-c4ccc(C)cc4)nc23)CC1 | u | 23µM* | i | u | u
COc1ccc(NC(=O)CSc2nc3sc(C)cc3c(=O)n2C)cc1 | -32% | -13% | i | i | 15%
Cc1ccc(S(=O)(=O)NCc2ccc(C(=O)NCc3cccnc3)cc2)cc1 | x | x | x | x | 7%
Cc1cccc(C)c1N=Cc1c(O)n(-c2nccs2)c(=O)c2ccccc12 | 1% | 3% | 23µM* | i | u
O=C(CN(Cc1ccccc1F)S(=O)(=O)c1ccc(Cl)cc1)NCCC1=CCCCC1 | -1% | u | 6.5µM* | u | -3%
COc1cccc(C=C2SC(=S)NC2=O)c1 | 1% | 16µM* | u | u | x
COc1ccc(N2CCN(C(=O)c3ccc(COc4ccc([N+](=O)[O-])cc4)o3)CC2)cc1 | 18% | u | x | x | 21µM*
CSc1nc(-c2ccc(F)cc2)cc(=O)[nH]1 | 9.2µM* | 0% | i | i | -7%
